The list is not random: actives were taken first. Their share in the collection is about 21%.
Shiga inhibitor = inhibitors of Shiga toxin in Vero cells; Vero cells, Shiga toxin protein synthesis inhibition reporter; inhibition, % at 38.7 µM; actives 9.2% (n = 290,000); AID 2315; in the data active = inhibition mostly above about 28%, no sharp cut-off; inactive = mostly below about 43%; note: 0% is about no effect
SARS PLpro yeast = SARS-CoV PLP inhibition in yeast; S. cerevisiae expressing SARS-CoV PLpro, growth rescue; Potency, µM (titrated, usually from 32.9 µM), without a hit: at the top dose activity, positive = growth rescue, usual class: activators; actives 0.19% (n = 330,000); calls by dose curve; note: potency is the fitted concentration of half-maximal effect; 0% is about no effect; nearly all actives have a fitted effect of over 55% in size
Cycloheximide cs = counter-screen for Shiga toxin inhibitors: cycloheximide protein synthesis inhibition; cell reporter, cycloheximide protein synthesis inhibition counterscreen; max response, %; actives 12% (n = 300,000); AID 2314; in the data active = max response mostly above about 13%, no sharp cut-off; inactive = mostly below about 14%; note: read at 38.3 µM for the half of the compounds with a filed dose; 0% is about no effect
Pf growth 48h = inhibits P. falciparum growth in the first generation, 48 h | Potency, µM (highest dose often 28.7 µM), for inactives: at the highest dose activity change, negative = inhibition, most hits filed as inhibitors | P. falciparum luciferase growth in erythrocytes, 48 h | actives 5.9% (n = 310,000) | AID 504832; note: potency is the fitted concentration of half-maximal effect; % is set by controls: 0 for no effect and ±100 for the full control effect
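Luciferase-expressing P. falciparum in infected erythrocytes (2% hematocrit, 0.1% parasitemia final) in RPMI 1640/0.5% Albumax were exposed to compound for 48 hours at 37 C, 5% CO2; growth read as luminescence.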
NS1 function inh = influenza NS1 inhibition | Potency, µM (highest dose often 46.1 µM), for inactives: at the top dose activity, positive = more growth | actives 0.4% (n = 270,000) | AID 2326; calls by dose curve; note: potency is the fitted concentration of half-maximal effect; actives are rising curves; nearly all actives have a fitted effect of over 50% in size
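Compounds were scored for reversing the slow growth caused by influenza A NS1 in S. cerevisiae, measured by optical density at 600 nm. Assay medium contained 2% galactose at pH 6.0; NS1-free yeast of the same strain were the positive control.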
Pf growth 96h = P. falciparum growth inhibition at 96 hours | P. falciparum luciferase reporter growth, 96 h | actives 6.9% (n = 320,000) | Potency, µM (top dose mostly 28.7 µM), for inactives: at the top dose activity change, negative = inhibition, hits mostly inhibitors; note: potency is the fitted concentration of half-maximal effect; % is set by controls: 0 for no effect and ±100 for the full control effect
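Readout is luminescence from an integrated firefly luciferase in P. falciparum. Red cells, 2% hematocrit and 0.05% parasitemia final, were cultured with compound through two parasite generations (96 hours) at 37 C, 5% CO2.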
Active calls of the source: *; i = inactive; ? = inconclusive; · = no result given; [ ] = remark or other dose. Unless noted, calls come from the whole dose curve; as a rule, active = well fitted inhibition curve with a large enough effect; inconclusive = small, poorly fitted or top-dose-only effect, or another doubt; inactive = no such curve, though single readings can be large or run the other way.

SMILES | Shiga inhibitor | SARS PLpro yeast | Cycloheximide cs | Pf growth 48h | NS1 function inh | Pf growth 96h
CCOc1ccc(C(=O)C(C)OC(=O)Cn2c(C)csc2=O)cc1 (stereo unspecified) | · | -0.8% | · | -2.6% | · | 0.0%
O=C(Nc1ccc(S(=O)(=O)Nc2ncccn2)cc1)c1ccc(Cl)c([N+](=O)[O-])c1 | -13.7 | -6.1% | -2.8 | -12.3% | 7.7% | 0.5%
O=C(Nc1ccc(Cl)cc1)N1CCC(c2nc(-c3ccc(F)cc3)no2)CC1 | 53.1* | -26.0% | 34.7* | ? | -18.1% | 106.2%
Clc1cnc(N/N=C/c2ccncc2)c(Cl)c1 | 48.6* | 0.1% | 15.6* | 30.2% | -10.2% | 2.8%
O=C(COC(=O)c1ccc2c(c1)S(=O)(=O)N=C1CCCCCN12)NCCc1ccc(F)cc1 | 18.1 | 2.8% | -2.8 | 2.7% | -1.9% | 9.3%
CC1=C(C(=O)OC2CCCCC2)C(c2ccccc2Br)NC(=O)N1 (stereo unspecified) | · | 8.7% | -2.6 | -9.1% | 8.1% | 386.7%
COC(=O)C1C(O)C(C)C(O)C(C)(O)/C=C\C=C(/C)C(=O)Nc2c(C)c(OC(C)=O)c3c(c2O)C(=O)C(C)=C2OCOC(=C23)/C(C)=C/C(C)(O)C(O)C(C)C1O (stereo unspecified) | 1.6 | 2.2% | 1.1 | 2.94µM* | 7.2% | ?
Oc1ccccc1-c1nc2cnccn2c1Nc1ccc2c(c1)OCCO2 | 50.9* | -9.5% | 30.3* | ? | 8.6% | ·
COc1ccc2c3c(c(=O)oc2c1)C1O[C@](c2ccsc2)(Cc2ccccc21)O3 | i | -4.5%[6.58 µM] | 6.9 | ? | 6.5% | ?
Cc1c(NC(=O)COC(=O)c2ccc(F)c(S(=O)(=O)N3CCOCC3)c2)c(=O)n(-c2ccccc2)n1C | -8.3 | 2.4% | -1.1 | 23.6% | -2.7% | 12.9%
Cc1ccc(S(=O)(=O)N2c3ccccc3OCC2c2ccccc2)cc1 (stereo unspecified) | 1.6 | -8.7% | 9.7 | 2.62µM* | 12.3% | ?
COc1ccccc1CC1(C)NC(=O)N(CC(=O)N2CC(C)OC(C)C2)C1=O (stereo unspecified) | -6.7 | 15.0% | 10.4 | 6.3% | 4.8% | 0.522µM*
COc1ccc(NC(=O)N2CCCC(c3nc(-c4ccc(C(C)C)cc4)no3)C2)cc1 (stereo unspecified) | 20.9 | -21.3% | 32.1* | 37.4% | -47.7% | 8.28µM*
CCOC(=O)c1sc(=S)n(-c2cccc(C(F)(F)F)c2)c1SC | -9.3 | -9.7% | -1.2 | ? | -9.4% | ?
O=C(COc1ccc2c(c1)OCO2)Nc1ccc(Cl)cn1 | 69.2* | -4.6% | 50.6* | 41.8% | -4.3% | 22.5%
CC(C)c1ccc(NC(=O)[C@@H]2CCC(=O)N2C2OC(=O)c3ccccc32)cc1 (stereo partly specified) | 38.2 | 1.5% | 28.1* | 87.9% | 7.3% | 255.1%
CC(=O)OC1OCCOC1NC(=S)NCc1ccco1 (stereo unspecified) | -11.7 | 1.3% | 18.8 | -9.6% | 2.4% | 0.0%
CCOC(=O)C1CCN(C(=O)CNC(=O)c2nn(-c3ccc(OC)c(OC)c3)c(=O)c3ccccc23)CC1 | 37.8 | -0.2% | 20.6* | ? | 4.3% | -13.6%
CC(O)c1nc2cc([N+](=O)[O-])ccc2n1Cc1ccccc1 (stereo unspecified) | -15.2 | 0.8% | -3.4 | 13.1µM* | 15.3% | -13.9%
Cc1ccc(S(=O)(=O)Nc2c(Cl)c(Cl)c(O)c3ccccc23)cc1 | 46.6* | -26.8% | 34.0* | -21.4% | -122.1% | ?
COc1ccc(N2CCN(S(=O)(=O)CCNC(=O)c3cccs3)CC2)cc1 | · | · | · | 0.7% | · | 70.4%
COc1ccc(OC)c(-n2c(SCC(=O)N3CCc4ccccc43)nc3c(c2=O)SCC3)c1 | -4.6 | 20.7% | -2.0 | ? | -59.8% | 2.33µM*
COc1cccc(-c2cc(C(=O)Nn3cnnc3)c3ccccc3n2)c1 | -16.1 | -3.3% | -1.6 | -3.1% | 0.9% | ?
O=C(CCn1c(=O)[nH]c2ccsc2c1=O)N1CCc2ccccc2C1 | 20.0 | 2.1% | 3.7 | 11.1% | 3.6% | 10.4µM*
Cc1cccc(-n2ncc3c(N4CCC5(CC4)OCCO5)ncnc32)c1 | 48.6 | -0.8% | 12.7* | 167.6% | 4.0% | 86.8%
SMILES | Shiga inhibitor | SARS PLpro yeast | Cycloheximide cs | Pf growth 48h | NS1 function inh | Pf growth 96h
CNC(=O)C1CCN(S(=O)(=O)c2c(C)noc2/C=C/c2ccc(OC)cc2)CC1 | 1.1 | 2.3% | -1.8 | ? | 8.2% | -5.4%
Cn1c2c(c(=O)n(C)c1=O)C(C(F)(F)F)(C(F)(F)F)N=C(c1ccc(Cl)cc1)N2 | -13.6 | -26.3% | 6.3 | ? | -143.3% | 1.47µM*
COc1ccc(NC(=S)N(C)CC2COc3ccccc3O2)cc1 (stereo unspecified) | 73.1* | -1.2% | 24.2* | 39.9% | -3.3% | 39.8%
COc1ccc(S(=O)(=O)N2CCCC(C(=O)NCC3CCCO3)C2)cc1OC (stereo unspecified) | -4.2 | -3.9% | -6.9 | 7.9% | 16.0% | 0.0%
CN(C(=O)COC(=O)c1ccccc1Cc1ccccc1)C1CCS(=O)(=O)C1 (stereo unspecified) | 14.7 | -3.7% | 8.8 | 65.5% | -8.2% | 5.0%
Cc1ccc(C)c(N2N=C(C(=O)Nc3ccccc3N3CCOCC3)CCC2=O)c1 | · | -1.1% | · | 11.7µM* | · | ?
NS(=O)(=O)c1ccc(NC(=O)CSc2ncn[nH]2)cc1 | -14.1 | -2.5% | 0.9 | 33.9% | · | -24.2%
CCOc1ccc(C(=O)OCC(=O)N2CCCC2)cc1 | 58.9* | -0.9% | 27.2* | 57.9% | -4.7% | 27.4%
CCOc1ccc(NC(=S)NNC(=S)Nc2cccc(C(F)(F)F)c2)cc1 | 52.6 | 1.4% | 11.0 | ? | 5.1% | 13.1µM*
Oc1c(/C=N/Nc2cccc3cccnc23)ccc2ccccc12 | 90.4* | 5.0% | 73.7* | 5.86µM* | 21.0% | 9.3%
COCCNC(=O)c1cc(S(=O)(=O)N2CCCCC2)ccc1N1CCOCC1 | · | -0.6% | · | -18.4% | · | -3.3%
Cc1ccc(S(=O)(=O)CCC(=O)Nc2ccccc2Br)cc1 | -6.9 | -3.2% | -2.9 | 21.4% | -2.1% | 16.1%
Cc1ccc(CNC(=O)c2cc(COc3c(F)cccc3F)on2)s1 | 20.6 | -1.9% | -0.2 | 30.4% | -1.6% | -4.4%
C[N+](C)(C)CC(=O)N/N=C/c1c2ccccc2cc2ccccc12 | 17.8 | ? | -8.2 | 9.28µM* | -15.5% | 6.57µM*
CN(C)c1ccc(C(=O)N2CCCC2)cc1 | 4.1 | 1.7% | 9.8 | 43.3% | · | 11.7µM*
COC(=O)c1c(NC(=O)C2C3CCC(C3)C2C(=O)O)sc2c1CCCCC2 (stereo unspecified) | 51.2* | 0.6% | 13.3 | 5.4% | 7.0% | ?
Clc1ccc(CN2CCSCC2)c(Cl)c1 | -9.6 | -0.9% | 1.4 | 5.7% | -0.3% | 2.2%
O=c1[nH]c(=S)[nH]c(O)c1N=Nc1ccc(-c2ccccc2)cc1[N+](=O)[O-] | 58.0* | -4.5% | 16.7* | 27.2% | · | 235.0%
CCCCC(=O)N/N=C/c1sccc1C | -13.0 | -0.3% | 8.6 | 31.9% | 2.6% | 58.9%
Cc1c(/C=N/Nc2ccc(C(=O)O)cc2)c2ccccc2n1C | 13.5 | -2.8% | 42.4* | 172.8% | -1.6% | 123.4%
Cc1cccc(NC(=O)c2ccc(COc3cccc4ccccc34)o2)n1 | 16.6 | -14.2% | 1.1 | -25.1% | 11.1% | ?
Cc1ccc(CC(=O)N/N=C/c2ccc(OC(=O)c3ccc([N+](=O)[O-])cc3)cc2)cc1 | -11.9 | -4.4% | -1.5 | -4.1% | 12.2% | ?
COC(=O)c1ccc(-c2ccc(C3C4C=CCC(C)C4C(=O)N3Cc3ccccc3)c(F)c2)cc1 (stereo unspecified) | 15.9 | · | 8.6 | · | · | ·
